MITF inh – human MITF inhibition, primary screen. O75030. AlphaScreen MITF homodimerization, bead proximity signal. inhibition, % at 2.6 µM. 650,000 compounds, 0.91% hits. AID 1259374; in the data active means inhibition above about 50%;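 further: 0% = vehicle wells with protein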
GPR151 activ – activators of human GPR151 | Q8TDV0 | PathHunter beta-arrestin GPR151 cells, luminescence | activation, % at 11.2 µM | 650,000 compounds, 1% hits | AID 1508602; in the data active means activation above about 4.9%;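 further: 0% = median of compound wells and 100% = cells with positive control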
Target sequence (Q8TDV0 whole entry, looked up): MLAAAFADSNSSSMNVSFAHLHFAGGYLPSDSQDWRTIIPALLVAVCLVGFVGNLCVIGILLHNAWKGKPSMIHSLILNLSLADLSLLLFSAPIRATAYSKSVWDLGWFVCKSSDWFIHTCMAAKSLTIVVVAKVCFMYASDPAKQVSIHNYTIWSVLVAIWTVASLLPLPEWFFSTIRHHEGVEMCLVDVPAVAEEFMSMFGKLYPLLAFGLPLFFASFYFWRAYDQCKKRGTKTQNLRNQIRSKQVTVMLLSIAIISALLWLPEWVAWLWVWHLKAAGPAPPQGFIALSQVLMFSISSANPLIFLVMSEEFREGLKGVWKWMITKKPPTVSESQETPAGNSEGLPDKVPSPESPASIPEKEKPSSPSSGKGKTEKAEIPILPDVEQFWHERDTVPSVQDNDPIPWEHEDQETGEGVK
TEAD-YAP inh – TEAD-YAP interaction inhibition; HEK-TIYL cells, TEAD-Gal4/YAP UAS-luciferase luminescence; inhibition, % at 9.12 µM; 640,000 compounds, 1.4% hits; AID 1259422; in the data active means inhibition above about 32%;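 further: 0% = median of test compound wells and 100% = reference inhibitor wells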
FBW7 activator – human FBW7 E3 ligase activation, primary screen. Q969H0. AlphaScreen FBW7–phospho-cyclin E peptide binding, activator screen. normalized activity (activation), % at 26.1 µM. 650,000 compounds, 0.13% hits. AID 1259310; in the data active means normalized activity above about 1.9%;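 further: purified mutant Fbw7 with reduced substrate affinity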
Numbers without * were called inactive. Only some compounds are listed: those with a hit (about 3.4% of all), similar ones and a draw of the others.

SMILES	MITF inh	GPR151 activ	TEAD-YAP inh	FBW7 activator
O=S(=O)(c1ccccc1F)N1C2CCC1CC(O)(c1ccccc1F)C2 (stereo unspecified)	-17	1	-10	0
COc1cccc(NC(=O)N2CCC(CO)(Cc3cccc(F)c3)CC2)c1	0	1	3	0
Oc1cccc(/C=N/Nc2nc(Nc3ccc(F)cc3)nc(N3CCCCC3)n2)c1	1	0	5	0
Cc1ccc(-c2cc(C(=O)N3CCOCC3)c3ccccc3n2)cc1	-6	-1	-10	0
COc1ccc(CCNc2nc(-c3cccs3)ncc2C)cc1	10	2	44*	0
COc1ccc(OCC(O)CNCCC(C)C)c(C(C)(C)C)c1 (stereo unspecified)	31	0	0	0
CCOC(=O)c1cnc2c(OC)cccc2c1Nc1ccc(OC)cc1OC	-12	1	53*	0
O=C(Nc1ccc(-c2nc3ccc(NC(=O)c4ccccc4)cc3[nH]2)cc1)c1ccccc1	6	1	-43	0
Cc1ccc(/C=N/NC(=O)c2n[nH]c3c2CCCC3)cc1	10	-1	18	0
Nc1ccc(C(=O)Nc2cc(N)ccc2Nc2ccccc2)cc1	-3	1	3	0
COCCn1c2ccccc2n2c(=O)n(CC(=O)NC3CCCCC3C)nc12 (stereo unspecified)	-19	-1	-4	1
Cc1ccc(O)c(N/C=C/C(=O)c2cccs2)c1	2	-1	54*	1
COc1ccccc1NC(=O)c1ccccc1C(F)(F)F	-5	1	1	0
COc1cccc2c1OC(c1cccc(Cl)c1)N1N=C(c3ccc(C)o3)CC21 (stereo unspecified)	5	-1	41*	0
CCNC(=O)N1c2ccc(OCC)cc2C(C)=CC1(C)C	10	4	-2	0
Cc1ccc2nc(-c3ccc(NC(=O)C4CCCN4S(C)(=O)=O)cc3)sc2c1 (stereo unspecified)	14	-1	50*	0
Cc1ccc(N2C(=O)C3C4c5ccccc5C(C=O)(c5ccccc54)C3C2=O)cc1[N+](=O)[O-] (stereo unspecified)	8	1	34*	0
Clc1ccccc1CNc1ncnc2ccccc12	8	2	48*	0
CN(CC(=O)Nc1ccc(F)cc1)C(=O)CCl	16	-3	42*	0
CC1=NN(c2cc(C)cc(C)c2)C(=O)C1	7	0	3	0
Cc1cc(C)nc(N/N=C/c2ccc(O)c(O)c2O)n1	52*	2	12	-1
COC(=O)c1ccc(Cl)c(NS(=O)(=O)c2ccc(OC)c(Cl)c2)c1	-14	1	-1	0
COc1cc(/C=N/NC(=O)CCN2CCN(C)CC2)cc(OC)c1O	51*	0	-1	0
Cc1ccc(N2C(=O)c3cccc4c(N5CCCCC5)ccc(c34)C2=O)cc1	7	0	-5	0
Cn1c(=O)[nH]c(=O)c2c1nc(NCc1ccccc1)n2Cc1ccccc1	6	0	-2	0
SMILES	MITF inh	GPR151 activ	TEAD-YAP inh	FBW7 activator
COC(=O)c1ccc(Br)c(S(=O)(=O)N2CCCCC2)c1	13	-1	7	1.9*
CC1CCc2c(sc(NC(=O)c3ccccc3)c2C(=O)O)C1 (stereo unspecified)	16	-4	70*	0
COc1ccc(NC(=O)Cc2ccc(OC)c(OC)c2)c(OC)c1	7	-1	4	0
CCN1CCN(c2ncnc3c(-c4ccc(OC)cc4)nsc23)CC1	12	-1	-55	0
CC1Oc2ccc(F)cc2N(Cc2ccc(C(F)(F)F)o2)C1=O (stereo unspecified)	-18	-2	-7	0
CC(=O)c1cc2c(cc1NS(=O)(=O)c1ccc(C(C)(C)C)cc1)OCO2	4	0	-4	0
CCOC(=O)c1c(Cl)nc(Cl)c(Cl)c1Nc1ccc(OC)cc1	0	1	47*	0
CCc1ccc(OCCNC(=O)c2ccco2)cc1	3	-2	-23	0
C=CCN1C(=O)/C(=C\c2cc(C)n(-c3ccccc3)c2C)C(=O)NC1=S	5	1	-4	0
COc1cccc(N=C2NC(=O)/C(=C/c3ccc(O)c(OC)c3)S2)c1	8	1	-7	0
Cc1cccc(NC(=O)CSc2nnc(CNC(=O)c3ccco3)n2-c2cccc(C)c2)c1	-5	1	11	0
COC(=O)c1ccc(C(=O)OC)c(S(=O)(=O)Nc2cc(OC)c(Cl)cc2OC)c1	10	-2	45*	0
CSc1ccc(CN2CCN(S(C)(=O)=O)CC2)cc1	-5	-1	47*	0
CC(=O)NNC(=O)c1ccc(Cl)cc1	-1	0	-4	1
O=C(c1ccccc1)N1CCN(Cc2cccc(Oc3ccccc3)c2)CC1	49	0	-5	0
Cc1sc2ncnc(NCc3ccccc3)c2c1C	2	1	24	0
CC(C)(C)OC(=O)N/N=C\c1cccc(/C=N/NC(=O)OC(C)(C)C)c1	13	-2	65*	1
Cn1c(SCC#N)nnc1-c1cccc([N+](=O)[O-])c1	-5	-2	32*	0
CN(C)c1ncn(-c2ccc(Nc3nccc(-c4cncc(N5CCOCC5)c4)n3)cc2)n1	-5	0	63*	0
Cc1ccc(NC(=O)CSc2ccc3ccccc3n2)c(C)c1	-3	-1	76*	0
O=C(CCl)NCC1(c2ccccc2)CCCC1	7	0	58*	2
COc1cc(NC(=O)c2cccc(-n3cc(NC(=O)C4CCc5ccccc54)cn3)c2)ccc1N1CCOCC1 (stereo unspecified)	-1	-1	8	0
Cc1nc(NCc2ccco2)c2c3c(sc2n1)CCCC3	4	0	-6	0
CC(C)n1cnc2c(NC3CCN(Cc4ccccc4)CC3)nc(Nc3ccncc3)nc21	-10	-1	69*	0
O=C(COc1cccc(N2C(=O)C3C4C=CC(C5CC45)C3C2=O)c1)c1ccc(Cl)cc1 (stereo unspecified)	-1	1	39*	0
SMILES	MITF inh	GPR151 activ	TEAD-YAP inh	FBW7 activator
COC(=O)c1nn(-c2ccc(F)c(Cl)c2)cc1O	6	0	-31	0
Cc1ccc(NC(=O)Cn2c(C)cc(=O)c3ccccc32)cc1C	10	3	45*	1
CCc1nc(NCCCCCO)c2nnn(Cc3ccccc3)c2n1	7	0	0	0
CCN(CC)C(=O)C1CCCN(c2nc(NCc3nc4ccccc4[nH]3)c3ncn(-c4ccsc4)c3n2)C1 (stereo unspecified)	3	1	85*	0
Cc1ccccc1-n1c(SCC(=O)Nc2ccc(C(F)(F)F)cc2)nc2[nH]ncc2c1=O	5	1	37*	1
C=CCN=C1NN=C(c2cc(C)n(CCOC)c2C)CS1	5	-7	95*	0
COc1ccc(C(=O)Nc2cccc(OC(=O)c3cc(S(=O)(=O)N4CCOCC4)ccc3Cl)c2)cc1	9	-2	55*	0
